Results published in PubChem BioAssay (NCATS).
Where “and” joins values, the source holds several entries; their conditions need not be identical. Identical values can stand only once. Results filed as inconclusive are left out. Calls of active or inactive are those of the source. Unless noted, calls come from the whole dose curve; as a rule, active = well fitted curve in the direction sought with a large enough effect; inconclusive = small, poorly fitted or top-dose-only effect, or another doubt; inactive = no such curve, though single readings can be large; an effect the other way counts as inactive or inconclusive.

Experiments:
[1] = target: Cytochrome P450 3A4 (Homo sapiens) (UniProt P08684); test: qHTS Assay for Inhibitors and Substrates of Cytochrome P450 3A4 (AID 884); note: series mostly up to about 57 µM; % is set by controls: 0 for no effect and ±100 for the full control effect; nearly all actives have a fitted effect of over 50% in size
Summary of the method: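 Luminescent readout of luciferin produced by CYP3A4 (20 nM) dealkylation of Luciferin-PPXE, 25 uM (its KM). NADPH-driven reaction ran 60 min at RT after 10 min compound preincubation; data scaled to 57 uM ketoconazole as 100% inhibition.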

[2] = target: Cytochrome P450 2D6 (Homo sapiens) (UniProt P10635); test: qHTS Assay for Inhibitors and Substrates of Cytochrome P450 2D6 (AID 891);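 note: luciferin methyl ether substrate demethylated by CYP2D6 with NADPH regeneration; % is set by controls: 0 for no effect and ±100 for the full control effect; nearly all actives have a fitted effect of over 60% in size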
Summary of the method: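 Luminescent read-out of luciferin formed by 5 nM human CYP2D6 demethylating 30 uM Luciferin-ME EGE (Km level) over 60 min at room temperature after NADPH regeneration addition. Data normalized to full inhibition by 1.43 uM quinidine.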

[3] = target: Cytochrome P450 2C19 (Homo sapiens) (UniProt P33261); test: qHTS Assay for Inhibitors and Substrates of Cytochrome P450 2C19 (AID 899); note: % is set by controls: 0 for no effect and ±100 for the full control effect; nearly all actives have a fitted effect of over 60% in size
Summary of the method: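 Human CYP2C19 (5nM) with Luciferin-H EGE at 10uM (its KM) in 50mM KPO4 was preincubated with compound for 10 min at 37C. NADPH regeneration started a 60 min 37C reaction. Luciferin was read by luminescence, normalized to 57uM ketoconazole.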

[4] = qHTS for Inhibitors of Plasmodium falciparum (DD2) proliferation (AID 504314);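 note: parasite DNA measured by SYBR Green fluorescence after red cell lysis; plate controls were DMSO vehicle for no effect and artemisinin wells for full effect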
Summary of the method: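 Normalization used 0.29 uM artemisinin as full inhibition and DMSO as baseline. Parasitized erythrocytes were exposed to compounds for 72 h (37C, 5% CO2), then lysed with saponin/Triton buffer containing SYBR Green I.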

[5] = qHTS for Inhibitors of Plasmodium falciparum (7G8) proliferation (AID 504316); note: nearly all actives have a fitted effect of over 65% in size; note: potency is the fitted concentration of half-maximal effect;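 for activity change, negative = inhibition: series mostly up to about 6.7 µM; 0% = DMSO vehicle and -100% = 0.29 µM artemisinin full kill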
Summary of the method: (§1)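 Parasite growth measured as SYBR Green DNA fluorescence (ex 485, em 535 nm) after overnight lysis following 72 h culture at 37 °C, 0.3% parasitemia, 2.5% hematocrit. Values normalized against DMSO and 0.29 uM artemisinin controls, with plate-stack correction.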

[6] = qHTS for Inhibitors of Plasmodium falciparum (HB3) proliferation (AID 504318); note: nearly all actives have a fitted effect of over 60% in size; note: potency is the fitted concentration of half-maximal effect;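 for activity change, negative = inhibition: 0% = DMSO vehicle and -100% = artemisinin control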
Summary of the method: as §1

[7] = qHTS for Inhibitors of Plasmodium falciparum (CP250) proliferation (AID 504320); note: potency is the fitted concentration of half-maximal effect;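 for activity change, negative = inhibition: plate controls were DMSO vehicle for no effect and 0.29 µM artemisinin control for full effect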
Summary of the method: as §1

[8] = target: Atrial natriuretic peptide receptor 1 (Homo sapiens) (UniProt P16066); test: Natriuretic polypeptide receptor (hNpr1) antagonism - Pilot CMLD screen (AID 1347052; calls by dose curve;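 note: cGMP level read as GloSensor luciferase luminescence after agonist stimulation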; note: potency is the fitted concentration of half-maximal effect;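 for activity change, negative = inhibition: HEK293 cells with hNpr1 stimulated by hNppA peptide at 0.1 nM; series mostly up to about 9.2 µM; % is set by controls: 0 for no effect and ±100 for the full control effect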)
[9] = target: Cytochrome P450 2C9 (Homo sapiens) (UniProt P11712); test: qHTS Assay for Inhibitors and Substrates of Cytochrome P450 2C9 (AID 883); note: % is set by controls: 0 for no effect and ±100 for the full control effect; nearly all actives have a fitted effect of over 60% in size
Summary of the method: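 Human CYP2C9 (10nM) hydroxylated Luciferin-H (100uM, at its KM) to luciferin in 25mM KPO4. Compound was preincubated 10 min at 37C, then NADPH regeneration started a 60 min reaction at 37C. Luminescence was read after detection reagent, normalized to 57uM sulphaphenazole.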

Chain of Atrial natriuretic peptide receptor 1 (Homo sapiens) (P16066 whole entry, looked up): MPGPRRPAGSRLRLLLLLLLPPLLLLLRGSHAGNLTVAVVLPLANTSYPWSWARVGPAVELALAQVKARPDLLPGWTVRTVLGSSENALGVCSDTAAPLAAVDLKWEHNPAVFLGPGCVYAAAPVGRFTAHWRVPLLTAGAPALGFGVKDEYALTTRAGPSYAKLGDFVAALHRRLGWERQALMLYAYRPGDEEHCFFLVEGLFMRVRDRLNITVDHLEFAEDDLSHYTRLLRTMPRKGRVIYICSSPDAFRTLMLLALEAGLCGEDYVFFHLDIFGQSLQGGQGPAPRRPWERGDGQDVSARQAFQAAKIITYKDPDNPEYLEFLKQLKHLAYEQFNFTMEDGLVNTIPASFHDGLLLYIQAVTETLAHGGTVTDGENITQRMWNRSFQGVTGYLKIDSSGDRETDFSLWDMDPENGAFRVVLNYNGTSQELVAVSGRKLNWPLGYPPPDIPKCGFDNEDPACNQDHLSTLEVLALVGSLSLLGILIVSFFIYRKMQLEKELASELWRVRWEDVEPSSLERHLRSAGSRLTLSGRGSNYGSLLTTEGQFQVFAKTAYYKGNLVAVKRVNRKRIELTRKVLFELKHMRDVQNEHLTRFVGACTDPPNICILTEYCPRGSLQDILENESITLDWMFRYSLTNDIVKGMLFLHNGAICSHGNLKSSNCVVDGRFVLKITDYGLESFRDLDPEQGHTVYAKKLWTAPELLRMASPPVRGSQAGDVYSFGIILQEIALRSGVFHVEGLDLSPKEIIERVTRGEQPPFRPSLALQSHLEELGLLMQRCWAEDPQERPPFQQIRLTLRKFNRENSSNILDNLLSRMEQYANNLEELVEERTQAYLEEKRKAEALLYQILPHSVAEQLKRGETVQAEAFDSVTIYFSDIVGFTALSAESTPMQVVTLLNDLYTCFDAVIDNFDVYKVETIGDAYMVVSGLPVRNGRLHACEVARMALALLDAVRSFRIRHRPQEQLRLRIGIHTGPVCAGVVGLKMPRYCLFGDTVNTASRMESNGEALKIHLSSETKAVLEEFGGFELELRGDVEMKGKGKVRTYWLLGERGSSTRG
Chain of Cytochrome P450 2D6 (Homo sapiens) (P10635 whole entry, looked up): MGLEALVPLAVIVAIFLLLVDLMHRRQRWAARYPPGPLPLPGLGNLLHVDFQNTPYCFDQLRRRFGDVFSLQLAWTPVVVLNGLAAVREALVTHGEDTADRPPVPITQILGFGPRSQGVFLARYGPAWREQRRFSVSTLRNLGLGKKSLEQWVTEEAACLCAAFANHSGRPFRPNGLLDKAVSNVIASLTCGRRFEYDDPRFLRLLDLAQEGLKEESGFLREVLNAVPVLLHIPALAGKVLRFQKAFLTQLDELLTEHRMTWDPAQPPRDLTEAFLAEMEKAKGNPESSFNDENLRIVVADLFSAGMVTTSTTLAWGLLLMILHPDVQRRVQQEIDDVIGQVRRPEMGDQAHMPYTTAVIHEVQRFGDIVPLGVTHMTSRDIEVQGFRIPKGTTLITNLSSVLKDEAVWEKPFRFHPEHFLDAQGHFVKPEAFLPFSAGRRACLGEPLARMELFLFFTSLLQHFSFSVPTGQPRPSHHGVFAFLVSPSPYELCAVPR
Chain of Cytochrome P450 3A4 (Homo sapiens) (P08684 whole entry, looked up): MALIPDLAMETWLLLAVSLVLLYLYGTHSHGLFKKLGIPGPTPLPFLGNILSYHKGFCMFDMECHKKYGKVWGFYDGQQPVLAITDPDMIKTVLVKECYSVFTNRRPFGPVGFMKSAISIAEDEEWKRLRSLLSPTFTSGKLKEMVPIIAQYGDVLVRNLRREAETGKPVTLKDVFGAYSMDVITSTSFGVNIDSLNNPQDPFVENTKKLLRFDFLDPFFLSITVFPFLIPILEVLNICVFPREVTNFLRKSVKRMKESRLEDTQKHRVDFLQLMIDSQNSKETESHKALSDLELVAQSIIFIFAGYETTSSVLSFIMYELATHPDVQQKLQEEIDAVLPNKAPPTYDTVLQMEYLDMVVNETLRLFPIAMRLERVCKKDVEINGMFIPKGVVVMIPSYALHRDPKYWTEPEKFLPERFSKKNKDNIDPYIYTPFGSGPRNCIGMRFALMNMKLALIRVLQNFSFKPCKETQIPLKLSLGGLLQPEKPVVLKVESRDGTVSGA
Chain of Cytochrome P450 2C19 (Homo sapiens) (P33261 whole entry, looked up): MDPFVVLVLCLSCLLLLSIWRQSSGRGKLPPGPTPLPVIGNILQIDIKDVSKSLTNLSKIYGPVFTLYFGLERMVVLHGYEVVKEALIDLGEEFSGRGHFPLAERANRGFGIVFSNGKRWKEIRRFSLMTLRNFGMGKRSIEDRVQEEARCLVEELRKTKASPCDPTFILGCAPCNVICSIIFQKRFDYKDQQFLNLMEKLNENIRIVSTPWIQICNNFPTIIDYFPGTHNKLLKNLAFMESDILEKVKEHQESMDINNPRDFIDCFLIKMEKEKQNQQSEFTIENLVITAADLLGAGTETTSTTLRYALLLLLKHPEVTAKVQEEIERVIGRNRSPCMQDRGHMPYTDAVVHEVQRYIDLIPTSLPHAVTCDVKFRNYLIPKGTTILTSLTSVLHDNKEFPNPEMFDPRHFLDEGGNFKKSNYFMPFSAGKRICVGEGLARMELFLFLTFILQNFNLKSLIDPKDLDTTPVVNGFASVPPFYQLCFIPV
Chain of Cytochrome P450 2C9 (Homo sapiens) (P11712 whole entry, looked up): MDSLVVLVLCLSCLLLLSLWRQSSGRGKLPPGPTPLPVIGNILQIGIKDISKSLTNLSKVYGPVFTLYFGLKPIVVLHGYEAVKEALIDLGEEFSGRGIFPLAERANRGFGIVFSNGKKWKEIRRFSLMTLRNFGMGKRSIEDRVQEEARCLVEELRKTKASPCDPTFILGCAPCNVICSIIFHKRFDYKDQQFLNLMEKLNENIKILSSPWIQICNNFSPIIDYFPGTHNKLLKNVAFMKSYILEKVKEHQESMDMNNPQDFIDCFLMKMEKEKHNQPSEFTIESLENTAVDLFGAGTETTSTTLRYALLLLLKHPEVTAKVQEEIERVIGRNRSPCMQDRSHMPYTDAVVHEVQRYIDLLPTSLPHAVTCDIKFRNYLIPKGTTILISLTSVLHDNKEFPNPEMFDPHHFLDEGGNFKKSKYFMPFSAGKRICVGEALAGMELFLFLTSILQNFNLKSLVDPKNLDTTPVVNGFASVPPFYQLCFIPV

Cc1c(O)c(=O)c2ccccc2n1C
inactive: activity change, negative = inhibition [1] 0.317% [at 11.4 µM] | activity change, negative = inhibition [2] 2.15% [at 11.4 µM] | activity, negative = inhibition [3] 73.4% [at 11.4 µM] | Potency [4] | Potency [5] | Potency [6] | Potency [7] | Potency [8]

CCCCc1cc2c(cn1)=C(OC(=O)c1ccco1)C(C)(OC(=O)CC)C(=O)C=2 (centres undefined)
active: Potency [5] 1510 nM
inactive: activity, negative = inhibition [4] 5.3% [at 1.12 µM] | Potency [6] | Potency [7] | Potency [8]

COC1=C[C@H](C(=O)NCCNC(C)=O)[C@@]2(C)Cc3ccccc3[C@@H]2CC1=O
inactive: Potency [4] | Potency [5] | Potency [6] | Potency [7] | Potency [8]

CCOC(=O)CN1C(=O)NC(c2cccc(F)c2)C(C(C)=O)=C1C (centres undefined)
inactive: Potency [4] | Potency [5] | Potency [6] | Potency [7] | Potency [8]

COC(=O)C(C(=O)OC)[C@@H]1O[C@@]23COCC[C@]2(C)[C@@H]3c2ccccc21
inactive: Potency [4] | Potency [5] | Potency [6] | Potency [7] | Potency [8]

C=CC[C@@H]1C=C(C(=O)OC)N(C(=O)C(F)(F)F)[C@@H](c2ccccc2Br)[C@@H]1C
inactive: Potency [4] | Potency [5] | Potency [6] | Potency [7] | Potency [8]

CC(=O)OC[C@H]1O[C@@H](ON=CC[C@@H]2C=C[C@@H](OC(C)=O)[C@@H](COC(C)=O)O2)[C@@H](OC(C)=O)[C@@H](OC(C)=O)[C@@H]1OC(C)=O
inactive: Potency [4] | Potency [5] | Potency [6] | Potency [7] | Potency [8]

COc1cccc([C@H]2Oc3ccc(OC)cc3C(=NO[C@@H](C)c3cc(-c4c(C)cc(C)cc4C)no3)[C@H]2O)c1
inactive: Potency [4] | Potency [5] | Potency [6] | Potency [7] | Potency [8]

CCOC(=O)CN1C(=O)NC(c2ccc(Br)cc2)C(C(=O)OC)=C1C (centres undefined)
inactive: Potency [4] | Potency [5] | Potency [6] | Potency [7] | Potency [8]

CC=CC1=CC2=CC(=O)C(C)(OC(=O)c3c(C)cc(O)cc3O)C(=O)C2=CO1 (centres undefined)
inactive: Potency [4] | Potency [5] | Potency [6] | Potency [7] | Potency [8]

COC(=O)N1C2CC3(C)CC(=O)CC1(C)C3c1ccccc12 (centres undefined)
inactive: Potency [4] | Potency [5] | Potency [6] | Potency [7] | Potency [8]

COc1cc2c(c(OC)c1)[C@H](C=Cc1ccccc1)[C@@H]([C@H](O)CO)OC2
inactive: Potency [4] | Potency [5] | Potency [6] | Potency [7] | Potency [8]

CC(CCC(=O)OC[C@H]1O[C@H](C#Cc2ccccc2)C=C[C@H]1Oc1ccc(C)cc1)=NO[C@@H](C)c1cn([C@H](CO)Cc2ccccc2)nn1
inactive: Potency [4] | Potency [5] | Potency [6] | Potency [7] | Potency [8]

CCOC(=O)CCN1C(=O)[C@@H]2[C@H]3[C@H](O)[C@H](O)CC(=NNC(=O)OCc4ccc(OC)cc4)[C@@H]3CC[C@H]2C1=O
inactive: Potency [4] | Potency [5] | Potency [7] | Potency [8]

C=CCC1(O)C=CCC2C3C4C(OC(C)(C)C)C2C1C34 (centres undefined)
inactive: activity change, negative = inhibition [9] -12.7% [at 11.4 µM] | activity change, negative = inhibition [1] -11.8% [at 11.4 µM] | activity change, negative = inhibition [2] -4.54% [at 11.4 µM] | activity, negative = inhibition [3] -32.4% [at 11.4 µM] | Potency [4] | Potency [5] | Potency [6] | Potency [7] | Potency [8]

CC(C)=CCCC(C)=CCON=C1C[C@@H](O)[C@@H](O)[C@@H]2[C@H]3C(=O)N(C[C@@H]4CCCO4)C(=O)[C@@H]3CC[C@@H]12
inactive: Potency [4] | Potency [5] | Potency [6] | Potency [7] | Potency [8]

CC(Nc1oc(-c2ccccc2)nc1C(C)(C)C)c1ccccc1 (centres undefined)
inactive: Potency [4] | Potency [5] | Potency [7] | Potency [8]

COc1cc2c(c(OC)c1OC)C1(c3ccccc3)CCCCCC1[C@@H]2NC(=O)C(F)(F)F (some centres undefined)
inactive: Potency [4] | Potency [5] | Potency [7] | Potency [8]

CC(CCN1CCc2nc(-c3ccccc3)c(-c3ccccc3)cc2C1)=NOC[C@@H](O)[C@H]1O[C@@H]2OC(C)(C)O[C@H]2[C@@H]1O
active: Potency [5] 1900 nM
inactive: Potency [4] | Potency [7] | Potency [8]

Cc1cc2c(c(=O)o1)[C@H]1O[C@](c3ccsc3)(Cc3cc(C#N)ccc31)O2
inactive: Potency [4] | Potency [5] | Potency [6] | Potency [7] | Potency [8]

COc1ccc2c(c1)[C@@H](NC(=O)C(F)(F)F)[C@@H]1CCCC[C@]21c1ccccc1
inactive: Potency [4] | Potency [5] | Potency [7] | Potency [8]

C=CCOC(=O)NC(c1ccc(F)c(F)c1)C(C(=O)CCl)C(=O)OC (centres undefined)
inactive: Potency [4] | Potency [5] | Potency [6] | Potency [7] | Potency [8]

COc1ccc(C(O)C2=CCCC2=O)cc1 (centres undefined)
inactive: Potency [4] | Potency [5] | Potency [6] | Potency [7] | Potency [8]

COC(=O)[C@@]1(C=C2c3ccc(F)cc3[C@@H](OC)[C@@H]2C)[C@@H]2C=CC[C@@H]21
inactive: Potency [4] | Potency [5] | Potency [7] | Potency [8]

CC(=O)Nc1ccc(S(=O)(=O)N2CCc3nc(-c4ccccc4)c4c(c3C2)CO[C@@H](C)C4)cc1
inactive: activity, negative = inhibition [4] -1.41% [at 1.12 µM] | Potency [5] | Potency [6] | Potency [7] | Potency [8]

COC(=O)C[C@H]1c2ccccc2C2=C(C[C@@H](C)[C@H]3C(=O)N(c4ccccc4)C(=O)[C@@H]23)N1C(=O)OC
inactive: activity, negative = inhibition [4] 2.35% [at 1.12 µM] and 0.352% [at 1.12 µM] | Potency [5] | Potency [7] | Potency [8]

CO[C@H](C1CCCCC1)[C@H](C)C=CCC(=O)OCCCc1ccccc1
inactive: Potency [4] | Potency [5] | Potency [6] | Potency [7] | Potency [8]

COC(=O)N[C@H](C[N+](=O)[O-])C(C)(C)C
inactive: Potency [4] | Potency [5] | Potency [6] | Potency [7] | Potency [8]

Cc1ccc(O[C@@H]2[C@H](O)CO[C@H]2C=CC#Cc2ccc(C(C)(C)C)cc2)cc1
inactive: Potency [4] | Potency [5] | Potency [6] | Potency [7] | Potency [8]

COCCN1C(=O)N[C@@H](CCc2ccccc2)[C@H](C(=O)OC)[C@H]1C
inactive: Potency [4] | Potency [5] | Potency [6] | Potency [7] | Potency [8]

COc1cccc2c1C1(CCCCC1)CC2NC(=O)C(F)(F)F (centres undefined)
inactive: Potency [4] | Potency [5] | Potency [7] | Potency [8]

C=C(Nc1ccc(OC)cc1)C(=O)OC
inactive: Potency [4] | Potency [5] | Potency [6] | Potency [7] | Potency [8]

CC(C)(C(O)c1ccc([N+](=O)[O-])cc1)[N+](=O)[O-] (centres undefined)
inactive: Potency [4] | Potency [5] | Potency [6] | Potency [7] | Potency [8]

CC1=C[C@@H](COCc2ccccc2)O[C@@]2(C1)C(=O)N(Cc1ccc(Br)cc1)c1ccccc12
inactive: Potency [4] | Potency [5] | Potency [7] | Potency [8]

C=C(C)C(=O)OC[C@H]1CN2[C@H](c3ccc(Br)cc3)[C@H](C)CC[C@H]2C(=O)O1
inactive: Potency [4] | Potency [5] | Potency [8]
active: Potency [7] 1510 nM

C[C@@H]1CC[C@H]2C(=O)O[C@@H](Cc3ccccc3)CN2[C@@H]1c1ccc(Br)cc1
inactive: Potency [4] | Potency [5] | Potency [7] | Potency [8]

COC(=O)N[C@H](C(C(=O)OC)=C(C)NCc1ccccc1)c1ccco1
inactive: Potency [4] | Potency [6] | Potency [7] | Potency [8]

CCOC(=O)CN1C(=O)NC(c2ccccc2)C(C(C)=O)=C1C (centres undefined)
inactive: Potency [4] | Potency [6] | Potency [7] | Potency [8]

C[C@H]1CCCC(=O)N[C@@H](c2ccccc2)[C@@H](C)CCCC(=O)N[C@@H]1c1ccccc1
inactive: Potency [4] | Potency [5] | Potency [7] | Potency [8]

COC(=O)CC=C[C@@H](C)[C@H](O)c1ccccc1Br
inactive: Potency [4] | Potency [8]
active: Potency [6] 1900 nM

C[C@@H]1C=CCCO[C@]12C(=O)N(Cc1ccccc1C(F)(F)F)c1cccc(Br)c12
inactive: Potency [4] | Potency [7] | Potency [8]

C=C(COC)C1=CCC(C(=O)OC)(C(=O)OC)[C@@H](C[N+](=O)[O-])c2ccccc21
inactive: Potency [4] | Potency [6] | Potency [7] | Potency [8]

Cc1cccc(C)c1Nc1oc(-c2ccccc2)nc1-c1cccc2ccccc12
inactive: Potency [4] | Potency [6] | Potency [7] | Potency [8]

C[C@@H]1C[C@H]2[C@@H](C)C(=O)N3[C@@H](C[C@@H](C)[C@@H]3c3ccccc3)[C@@H](C)C(=O)N2[C@H]1c1ccccc1
inactive: Potency [4] | Potency [6] | Potency [7] | Potency [8]

CCCCCCCc1cc2ccccc2c2c(C(=O)OC)c(C)c(C(=O)OC)n12
inactive: Potency [4] | Potency [6]
active: Potency [8] 944 nM

C[C@@H]1CC2=CCCC2[C@]2(O1)C(=O)N(Cc1ccc(Br)cc1)c1cccc(Br)c12 (some centres undefined)
inactive: Potency [4] | Potency [5] | Potency [7] | Potency [8]

COc1ccc(-c2nc(-c3ccccc3)oc2Nc2ccccc2C)cc1
inactive: Potency [4] | Potency [5] | Potency [7] | Potency [8]

C=CC[C@@H]1C=C[C@H](ON=C2c3cc(OC)ccc3O[C@H](c3cccc(OC)c3)[C@@H]2O)[C@H](CO)O1
inactive: Potency [4] | Potency [6] | Potency [7] | Potency [8]

COC(=O)CC(Oc1c(C)n(C)c2ccccc2c1=O)c1ccccc1 (centres undefined)
inactive: Potency [4] | Potency [6] | Potency [7] | Potency [8]

COc1ccc(C=CN(CCc2ccc(OC)c(OC)c2)C(=O)c2ccccn2)cc1
inactive: Potency [4] | Potency [6] | Potency [7] | Potency [8]
